Reference: PubChem BioAssay AID1578 (Sanford-Burnham Center for Chemical Genomics, 2009)
Screen size: about 290,000 compounds; about 3,000 (1%) were called active. Rule as the data show it: active = inhibition mostly above about 36% (no sharp cut-off); inactive = mostly below about 34%. The full list was thinned out, with actives kept by preference.

assay: inhibition of NOD1-driven NF-kB reporter – cell-based, luminescence, uHTS, primary screen (AID 1578); details: NOD1-driven NF-kB luciferase reporter cells, at 4 µM, active compounds read high;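 also: HEK-293T reporter cells stimulated with the NOD1 agonist gamma-tri-DAP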

Compound | inhibition
CC(C)(C)c1nc(CN2CCCCC2)cc(CN2CCCCC2)c1O | -2.5% (inactive)
Cc1ccsc1/C=C/c1ccc2ccccc2n1 | 27.3% (inactive)
NC(=O)N1N=C2/C(=C/c3ccccc3)CCCC2C1c1ccccc1 (stereo unspecified) | -6.2% (inactive)
CC(=O)c1ccc(C(=O)N2CCCC(CO)(Cc3ccccc3C)C2)s1 (stereo unspecified) | -39% (inactive)
Fc1ccccc1/C=C1\CCCC2=C1Nc1nnnn1C2c1ccccc1F (stereo unspecified) | 11.4% (inactive)
CC(C)(C)OC(=O)CNC(=O)c1nc[nH]c1C(=O)NCc1ccc(CNC(=O)OC(C)(C)C)cc1 | -14.2% (inactive)
COC(=O)[C@H](Cc1ccccc1)NC(=O)NCCc1ccc(OC)cc1 | -0.3% (inactive)
CCCN1CCN(C(=O)c2oc3c(Cl)cccc3c2C)CC1 | 11.7% (inactive)
COC(=O)CN1C(=O)C2(C(C#N)=C(N)Oc3ccccc32)C2=C1CC(C)(C)CC2=O (stereo unspecified) | 1.7% (inactive)
Cc1ccc(/C=C2/SC(=S)N(CCCC(=O)Nc3cc([N+](=O)[O-])ccc3O)C2=O)cc1 | 71.1% (active)
COc1cc(Cl)ccc1OCc1cc(C(=O)N(C)Cc2cccc3cnccc23)no1 | 11.4% (inactive)
COc1cc(CCNC(=O)c2ccccc2NC(=O)C2=C(C)OCCS2)cc(OC)c1OC | 17.9% (inactive)
COc1ccc(-c2csc(/C(C#N)=C\c3ccc(OC)c([N+](=O)[O-])c3)n2)cc1 | -19.7% (inactive)
CCCCNS(=O)(=O)c1ccc2nc(SCC(=O)c3ccc(C#N)cc3)[nH]c2c1 | -14.8% (inactive)
COc1cc(/C=N/Nc2nc(-c3ccc(S(=O)(=O)N(C)C)cc3)cs2)ccc1O | 31.8% (active)
O=C1c2ccccc2N2C(=O)c3ccccc3[C@H]2N1c1ccccc1 | -14.4% (inactive)
O=C(Nc1sc2c(c1C(=O)O)CCCCC2)c1ccccc1 | 43.3% (inactive)
O=C(O)CCn1cc(/C=C/C(=O)c2ccc(Cl)cc2)c(-c2ccc(Br)cc2)n1 | 52.9% (inactive)
CC(C)(C)n1ncc(Oc2ccccc2[N+](=O)[O-])c(Cl)c1=O | 12.6% (inactive)
O=C(CCl)N(Cc1cccc([N+](=O)[O-])c1)c1cccc(Cl)c1 | 101% (active)
O=C(N/N=C/c1ccc(N2CCOCC2)cc1)c1ccccc1OCCOc1ccccc1 | 58.8% (active)

Compound | inhibition
COc1ccc(C(=O)C2CCN(CC(=O)Nc3ccc(OC)cc3OC)CC2)cc1 | -10.7% (inactive)
Cc1ccc(NC(=O)c2ccc(CN3CCc4ccccc4C3)cc2)cc1 | 42.4% (inactive)
C(=N\n1cnnc1)/c1cccc2ccccc12 | 7.2% (inactive)
Cc1c(Cl)c(C(=O)N2CCCc3ccccc32)nn1C | 0.6% (inactive)
CC(=O)NC1=C(NC2CCS(=O)(=O)C2)C(=O)c2ccccc2C1=O (stereo unspecified) | -32.3% (inactive)
CC1=C(C(=O)OCc2ccc3c(c2)OCO3)C(c2cccc([N+](=O)[O-])c2)NC(=O)N1 (stereo unspecified) | 63.2% (active)
CC(=O)c1cc2c(cc1NC(=O)CCCC(=O)O)OCO2 | -9.2% (inactive)
COc1cc(/C=N/O)cc(Br)c1OS(=O)(=O)c1ccc(C)cc1 | 78% (active)
Cc1ccc(Cl)cc1N1CCN(S(=O)(=O)c2ccc3[nH]c(=O)ccc3c2)CC1 | 5.1% (inactive)
CCc1nc(SCC(=O)N2CCC(Cc3ccccc3)CC2)c2c(=O)n(C)c(=O)n(C)c2n1 | 34% (inactive)
CCCCC(=O)Nc1ncc([N+](=O)[O-])s1 | -10.8% (inactive)
O=C(O)CCn1[nH]c(=O)c2ccccc2c1=O | -7.7% (inactive)
CCCCn1c2c(c(=N)c3ccccc31)CCC2 | -6.7% (inactive)
Cc1oc(-c2ccccc2)cc1C(=O)NC(Cc1c[nH]c2ccccc12)C(=O)O (stereo unspecified) | -35.2% (inactive)
CC(Sc1nc(N)c(NC(=O)c2ccc(Br)o2)c(=O)[nH]1)C(=O)O (stereo unspecified) | -18.7% (inactive)
O=C(CCc1nnc(CCC2CCCCC2)o1)NCCc1ccccn1 | -21.2% (inactive)
Cc1ccnc(SCC(=O)n2c3c(c4ccccc42)CC(C)CC3)n1 (stereo unspecified) | 8.4% (inactive)
COc1ccc(S(=O)(=O)N2CCC(C(=O)N[C@@H](C)C(=O)NCc3cccc(OC)c3)CC2)cc1 | -4.9% (inactive)
CN1CCN(CC(=O)N2c3ccccc3C(=O)Nc3cccnc32)CC1 | -42.1% (inactive)
CN(CCC#N)c1ccc(/C=C(\C#N)c2ccccn2)cc1 | 30.9% (inactive)
O=C(Cc1ccc(Br)cc1)NC1CCCc2ccccc21 (stereo unspecified) | -30.2% (inactive)

Compound | inhibition
CCCCS(=O)(=O)/C=C\C=C/S(=O)(=O)CCCC | 97.7% (active)
COc1ccc(-c2noc(N3CCC(C(=O)NCc4ccc(F)cc4)CC3)n2)cc1 | -38.2% (inactive)
Fc1ccccc1NC(=S)NCCc1ccccc1 | 11.7% (inactive)
CC[C@@]12C(=O)N(c3cccc(Br)c3)C(=O)N1[C@H](c1ccc(Cl)cc1)[C@@H]1C(=O)N(C3CCCCC3)C(=O)[C@@H]12 | 10.3% (inactive)
Cc1ccc(C2=C(O)c3ccccc3C(=O)C2=O)cc1 | -31.4% (inactive)
Cc1nnc(NC(=O)c2cccc(S(=O)(=O)N3CCc4ccccc43)c2)s1 | 11.7% (inactive)
O=C(NCc1ccco1)c1ccc(Cl)c(S(=O)(=O)Nc2ccccc2)c1 | -15% (inactive)
Cc1cccc(CSC(Nc2ccc(F)cc2)=C(C#N)C#N)c1 | 83.7% (active)
C=CCNC(=S)N/N=C/c1ccc(-c2ccc(OC)cc2)o1 | 59.5% (active)
CCN(CC)CC(=O)NCc1cc(-c2ccc(OC)cc2)no1 | -8.1% (inactive)
O=C(N/N=C/c1cccnc1)c1ccc(CN2c3cccc4cccc(c34)S2(=O)=O)cc1 | -27.8% (inactive)
COc1ccc(/C=C/C(=O)c2ccc[nH]2)c(OC)c1OC | -21.2% (inactive)
O=C(c1ccc(N2CCCC2=O)cc1)N1CCN(c2ccc(Cl)cc2)CC1 | -4.5% (inactive)
CCN(CCn1cccn1)Cc1cn[nH]c1-c1cccc2ccccc12 | -11.1% (inactive)
O=C(Nc1ccc([N+](=O)[O-])cn1)c1ccc2c(c1)OCO2 | -49.4% (inactive)
c1ccc(CCNc2ncnc3nc[nH]c23)cc1 | 16.7% (inactive)
O=C(Nc1ccc([N+](=O)[O-])cc1)C(=O)Nc1cccc(C(=O)O)c1 | 79.5% (active)
CCOC(=O)C(=O)N1CCN(c2nc(-c3ccc(Cl)cc3)cs2)CC1 | -19.1% (inactive)
COc1ccc(C(=O)/C=C/c2ccc(OCc3ccccc3)cc2)cc1CSCC(=O)O | 0.4% (inactive)
